Results published in ChEMBL document CHEMBL4513216, “Probing the Open Global Health Chemical Diversity Library for Multistage-Active Starting Points for Next-Generation Antimalarials” (ACS Infect Dis, 2020).
The campaign covered roughly 68,000 compounds. About 2,700 (4%) showed an effect of 50% or more. For the sample, strong results were picked, then their nearest neighbours and some compounds at random.

system: Plasmodium berghei; experiment: Screen against P. berghei liver stage (PbLuc), transformed with Luciferase, at 2uM; assay type: functional, HepG2; conditions: tested at 2 uM

Structure (SMILES) | INHIBITION [%]
Cc1nc(C2CCCN(C(=O)c3cnn(C(C)(C)C)c3)C2)no1 (centres undefined) | 56.12
CS(=O)(=O)NCCCNC(=O)c1cccnc1O | -55.03
CN(C)C(=O)c1cc2c(s1)CCN(C(=O)CCCN1CCCCC1)C2 | 17.2
c1ccc(CN2Cc3[nH]nc(COc4cccnc4)c3C2)nc1 | 18.6
COCc1cccc(S(=O)(=O)Nc2ncc(C)s2)c1 | -2.19
COCCNC(=O)Cn1c(-c2ccco2)cc2cccnc21 | 37.87
COc1ccc(OC)c(CN2CCC(c3cc(O)nc(C)n3)C2)c1 (centres undefined) | -111.32
COc1ccc(C)cc1Nc1nc2c(C)nn(C)c2c(=O)n1C | -103.52
CN(C)c1ccc(CNCc2cnc(N3CCOCC3)nc2)cn1 | -160.54
Cc1cccc(NC(=O)N(CCC(F)(F)F)C[C@H](O)CO)c1 | -24.88
CC(Cc1ccc2c(c1)OCO2)c1cn(CCN2CCCC2)nn1 (centres undefined) | 69.71
CN1CCC(c2cccc(NCc3nccn3C)n2)CC1 | 29.25
Cc1cc(C(F)(F)F)nc(CNC(=O)C2CCCCCN2C)n1 (centres undefined) | 20.77
COCc1ccccc1NC(=O)NC(C)c1ccc(C)o1 (centres undefined) | 53.19
COc1cc(C)nc(N2CCN(C(=O)CCc3ccsc3)CC2)n1 | 1.77
O=C(c1ccncc1)N1CCCC1C1CCN(Cc2ccccc2)CC1 (centres undefined) | 45.82
CCn1nc(C)c(CNCCn2cc(C)cn2)c1C | -0.98
Nc1nc(CN2CCCCC2Cn2cncn2)nc2ccccc12 (centres undefined) | -42.37
COc1ccc(Cl)cc1CN(C)CC(=O)Nc1ccnn1C(C)C1CC1 (centres undefined) | -13.72
C[C@H]1C[C@H]2CN(S(=O)(=O)c3ccc(F)cc3)CC[C@H]2O1 | 47.42
CNC(=O)c1cccc(CCNc2ncc(Br)cn2)c1 | 12.41
Cc1ccc(CNCC2CCCn3ccnc32)s1 (centres undefined) | 14.82
O=C(NCCc1ccco1)Nc1cc(C(F)(F)F)c[nH]c1=O | -6.16

Structure (SMILES) | INHIBITION [%]
CCCS(=O)(=O)N1C[C@H]2CC[C@@H](C1)N(Cc1cscn1)C2=O | 36.28
CC(=O)Nc1nc(C(=O)N2CCCC(n3cncn3)C2)cs1 (centres undefined) | 72.31
O=C(NCC(=O)N1CCCC(n2cncn2)C1)OCc1ccccc1 (centres undefined) | 21.64
CC(C)(C)c1nccc(C2(c3ccccc3Cl)CCNCC2)n1 | 2.06
CCCNC(c1cccnc1)c1ccc(F)c(C)c1 (centres undefined) | 62.36
CCC(NC(=O)C1CCN(S(C)(=O)=O)CC1)c1ccc(C)cc1C (centres undefined) | 20.49
C=C/C=c1\c(=C/C)oc2c(NCc3ccccc3)ncnc12 | 24.34
O=C(NCc1ccccn1)[C@@H]1CC[C@@H]2[C@@H](CCN2c2ncc(F)cn2)O1 | 21.77
CS(=O)(=O)N1CCC2(CC1)COC(COc1cccnc1)C2 (centres undefined) | 19.91
CNC(=O)C1CCN(Cc2nc(-c3ccc(SC)cc3)oc2C)C1 (centres undefined) | 13.94
Cc1n[nH]c(C2CN(C(=O)c3ccc4c(c3)CCCC4)CCO2)n1 (centres undefined) | -1.87
O=C(CN1CC(c2ccccc2)CC1=O)NCc1cc2n(n1)CCNC2 (centres undefined) | 66.18
Fc1cccc(-c2nnn3c2COCC(CNCc2nccs2)C3)c1 (centres undefined) | 3.18
CCOC(=O)[C@]12CCCN(Cc3cccs3)C[C@H]1CN(C(C)C)C2 | -10.41
O=C(c1ccc(-c2nc[nH]n2)cc1)N1CC[C@H](CO)[C@@H](O)C1 | -94.13
CC(O)CN1CCC(CN(C)Cc2cc(F)cc3cccnc23)CC1 (centres undefined) | -0.44
Cc1cc(C)nc(N2CCN(Cc3nccn3C)CC2)n1 | 5.78
O=C(c1ccn(-c2cccc(F)c2)n1)N1CCN(CC2CC2)CC1 | -40.27
CC(OCC1CC1)C(=O)Nc1cccc(C(=O)Nc2ccncc2)c1 (centres undefined) | 10.72
Cc1nonc1CN(C)Cc1nc(-c2ccccc2Cl)oc1C | 51.96
CCC[C@H]1CN(C(=O)Cn2ccccc2=O)C[C@@H]1NS(C)(=O)=O | 5.21
Cc1ccc(C(=O)N2C[C@H]3CCC[C@@]3(COCC3CCOCC3)C2)o1 | -35.36
CCOc1ccc(C(=O)N(CCOC)Cc2c(C)nn(CC)c2C)o1 | 65.1

Structure (SMILES) | INHIBITION [%]
Cc1noc(C)c1C(=O)NCC(c1ccsc1)N(C)C (centres undefined) | -12.82
Cc1ccc(N2CC3(COCCN(Cc4cccnc4)C3)OCC2=O)s1 (centres undefined) | -5.44
Cc1cc(N2CCN(CCO)CC2)nc(-c2ccncc2)n1 | 1.22
CC(C(=O)Nc1ccc(N2CCOCC2)nc1)n1cncn1 (centres undefined) | 43.32
COCCN(CCOC)c1ncc(C#N)cc1Cl | 1.42
CC(C)C(C)N(C(=O)c1cc2c([nH]c1=O)CCCC2=O)C1CC1 (centres undefined) | 72.49
CCc1nnc2n1CCN(C(=O)c1cc(C)n(-c3ccccc3)c1C)C2 | -68.26
CCn1c(CN2CCCC2)nnc1C1CCN(Cc2cccnc2)CC1 | -35.07
Cc1nnc(SCC(=O)c2cc3c(cc2Cl)NC(=O)C3)s1 | -21.29
COCc1noc(CCNC(=O)c2ccc(C3CCCO3)s2)n1 (centres undefined) | -31.23
CO[C@@H]1CO[C@@]2(CCCN(C(=O)C3CC=CC3)C2)C1 | -29.49
CC(C)n1nc2c(cc1=O)CN(c1ncnc3sccc13)CC2 | -35.16
Cn1nc(CN2CCOCC2)c2c1CN(Cc1ccsc1)C2 | 57.85
CC(C)NC(=O)CC(C)NCc1ccc(F)cc1Cl (centres undefined) | 40.64
O=C(Cc1nc(-c2ccncc2)n[nH]1)NCCCN1CCOCC1 | 15.46
CC(C)N1CCN(c2ccc3ccc(C(=O)NC4CCCC4)cn23)CC1 | 50.17
CCc1[nH]ncc1C(=O)N1CCN(c2nc(C)cc(OC)n2)CC1 | 51.83
Cn1ccnc1CN1CCN(CC(O)c2ccc(F)cc2)CC1 (centres undefined) | -10.66
Cc1ccc(N2CC[C@H]3O[C@@H](C(=O)NCc4ccco4)CC[C@H]32)nn1 | 4.64
O=C(Cc1ccccn1)N1CCN(CC2CC2)c2ncccc2C1 | 16.87
CNc1cc(N2CCCC2CNCc2cnc(C)s2)ncn1 (centres undefined) | 47.3
COc1ccc(C(C(=O)O)N2CCC(O)(c3cccnc3)CC2)cc1Cl (centres undefined) | 55.39
CCc1nc(CN2CCCN(C(=O)C3CCC3)CC2)cs1 | 23.86
